Screens as filed in PubChem.
Sampled rows, rich in hits. Any-hit rate of the full collection: about 3.8%.
tim23-1 inh – growth inhibitors of tim23-1 mutant yeast, primary screen, luminescence, uHTS; S. cerevisiae tim23-1 growth, BacTiter-Glo luminescence, 24 h; 1.3% of 330,000 active; inhibition, % at 20 µM;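 active = growth inhibition of the mutant yeast at or above 50%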;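 note: temperature-sensitive mutant grown at 25 °C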
PfHsp90 yeast 2 – growth inhibition of PfHsp90-expressing yeast, primary screen, antimalarial PfHsp90 inhibitor project, S. cerevisiae, BacTiter-Glo luminescence, single point, set 2 | BacTiter-Glo ATP, 48 h; yeast lacking PDR1 and PDR3 efflux regulators | inhibition, % at 9.4 µM | 0.32% of 310,000 active;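 active = every replicate shows inhibition above about 80%, whatever the replicate mean, limit read from the data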
Beta2AR agonist – beta2AR agonists driving receptor internalization, primary screen, cell-based, FAP fluorogen, flow cytometry; Beta-2 adrenergic receptor (Homo sapiens), P07550; Am2.2-beta2AR cells; response, % (test concentration not listed); 0.43% of 340,000 active; AID 504454, 2011;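 active = response above a set limit, near 3 SD of response in nonfluorescent compounds, cut at about 42% in these data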
Target sequence (P07550 whole entry, looked up): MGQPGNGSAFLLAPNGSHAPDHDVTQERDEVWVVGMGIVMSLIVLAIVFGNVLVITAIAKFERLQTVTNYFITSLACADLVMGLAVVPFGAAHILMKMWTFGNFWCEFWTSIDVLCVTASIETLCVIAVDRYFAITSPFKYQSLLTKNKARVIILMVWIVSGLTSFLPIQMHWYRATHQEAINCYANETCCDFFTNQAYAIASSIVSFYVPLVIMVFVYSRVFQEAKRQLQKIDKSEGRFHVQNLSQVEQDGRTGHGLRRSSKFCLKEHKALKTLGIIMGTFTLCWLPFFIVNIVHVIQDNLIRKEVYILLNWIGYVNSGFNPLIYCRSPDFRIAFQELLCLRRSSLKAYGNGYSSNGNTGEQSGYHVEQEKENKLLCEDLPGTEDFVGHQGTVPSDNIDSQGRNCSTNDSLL
tim10-1 inh – growth inhibitors of tim10-1 mutant yeast, primary screen, luminescence, uHTS | 2.2% of 330,000 active | S. cerevisiae tim10-1 ts strain growth, BacTiter-Glo, 24 h | inhibition, % at 20 µM;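 active = inhibition of at least 40%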;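 note: mutant grown at 25 °C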
TIM10 inh – growth inhibitors of isogenic TIM10 control yeast, primary screen, counter-screen for tim10-1 yeast inhibitor project, luminescence, uHTS; inhibition, % at 10 µM; AID 463195, 2010; S. cerevisiae TIM10 strain growth, BacTiter-Glo luminescence, 24 h; 1.4% of 330,000 active;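 active = inhibition of 40% or more at the single tested concentration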;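 note: wild-type TIM10 isogenic control strain grown at permissive 25 °C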
tim23-1 conf – tim23-1 mutant yeast growth inhibitors, confirmation, luminescence, single concentration | S. cerevisiae tim23-1 growth, BacTiter-Glo luminescence, 24 h | shares compounds with tim23-1 inh | 83% of 4,400 active | inhibition, % at 20 µM;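 active = inhibition above about 39% in either of two replicate wells at 20 µM, limit read from the data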;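 note: temperature-sensitive tim23-1 mutant grown at 25 °C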
Large screens that a line does not name were inactive (follow-up assays come after a bar, where shown).

CC(C)(C)C(CN1CCCC1)OC(=O)c1ccccc1 (centres undefined)	none
O=C(NCCC1=CCCCC1)c1cnccn1	none
CC1(C)CC2CC(C)(CN2C(=O)c2cc(-c3ccc(O)cc3)on2)C1 (centres undefined)	tim23-1 inh 52.7 | tim23-1 conf 48.0
COC(=O)C12CCC(C)(c3nc4ccccc4nc31)C2(C)C (centres undefined)	none
CCCCC(CCc1ccccn1)C(=O)c1ccccc1 (centres undefined)	none (no result: tim23-1 inh, tim10-1 inh, TIM10 inh)
CN1c2ccsc2/C(=N/Nc2ccc(F)cc2)CS1(=O)=O	tim23-1 inh 53 | tim23-1 conf inactive
O=C(CN1CCSC1=O)Nc1ccc(N2CCOCC2)cc1	none
COc1cc(C(=O)OCC(=O)NC2CCCCCC2)ccc1OCC(C)C	none (no result: PfHsp90 yeast 2)
CN(CC(=O)Nc1cccc(F)c1)C(=O)C1CCC(C(=O)N(C)CC(=O)Nc2cccc(F)c2)CC1 (centres undefined)	none (no result: tim23-1 inh, tim10-1 inh, TIM10 inh)
COc1ccc(C(=O)NCC(C)C)c(OC)c1	tim23-1 inh 72 | tim23-1 conf inactive
COc1ccc(CNC(=S)Nc2ccccc2)cc1Cl	tim23-1 inh 65 | tim23-1 conf inactive
Nc1ccc(C(=O)Nc2nc3ccccc3s2)cc1	tim23-1 inh 51 | tim23-1 conf 44
COC(=O)c1ccc(CN2C(=O)C(C)N(C(=O)c3c(F)cccc3F)c3ccccc32)cc1 (centres undefined)	none
Clc1ccc2nc(-c3ccccc3)cn2c1	tim23-1 inh 52 | tim23-1 conf inactive
Cc1csc2nc(O)c(C(=O)NCCCc3ccccc3)c(=O)n12	tim23-1 inh 73 | tim23-1 conf 53
Cc1cc(C(=O)CCl)c(C)n1CCc1ccc(Cl)cc1	tim23-1 inh 55 | tim23-1 conf 53
O=C(NC(=S)NCc1ccco1)c1ccc(Br)cc1	tim23-1 inh 56.4 (no result: PfHsp90 yeast 2) | tim23-1 conf 45.3
O=C1NC(=S)N/C1=C\c1ccccc1OCc1ccc(C(=O)O)cc1	none
O=S(=O)(c1cccc2ccccc12)N1CCC2CC1c1cc(Cl)ccc12 (centres undefined)	none (no result: tim23-1 inh, tim10-1 inh, TIM10 inh)
CCN(CC)c1ccc(N2C(=NC(=O)C3CC3)SC3CS(=O)(=O)CC32)cc1 (centres undefined)	none
Oc1ccc(-c2n[nH]c(=S)n2Cc2ccccc2)cc1	none
CCOC(=O)C1CCN(C(=O)c2cc(S(=O)(=O)N3CCc4ccccc43)ccc2OC)CC1	none (no result: PfHsp90 yeast 2)
CN(C)c1c2ccccc2nc2c(F)c(F)c(F)c(F)c12	tim23-1 inh 63.9 | tim23-1 conf 66.8
Cc1ccc(C(=O)CSc2nnc(-c3ccco3)n2CC2CCCO2)cc1 (centres undefined)	none
COc1ccc(COn2c(=O)c(C)[n+]([O-])c3ccccc32)cc1OC	tim23-1 inh 89 | tim23-1 conf inactive
O=C(c1ccc(Cl)cc1[N+](=O)[O-])N(Cc1ccccc1)Cc1ccccc1	none (no result: PfHsp90 yeast 2, Beta2AR agonist)
CCOC(=O)c1cccc(NC(=O)c2cc3ccccc3o2)c1	tim23-1 inh 58 | tim23-1 conf 52
O=C(c1cc2c(s1)CCCC2)N1CCN(S(=O)(=O)c2ccccc2)CC1	none
COc1ccc(OC)c(C(=O)COC(=O)c2ccc([N+](=O)[O-])o2)c1	tim23-1 inh 55.0 | tim23-1 conf 57.0
O=C(NCc1cccnc1)/C(=C\c1ccc(-c2ccc(Br)cc2)o1)S(=O)(=O)c1ccccc1	tim23-1 inh 51.5 | tim23-1 conf 63.3
COc1ccc(NC(=O)c2cc3ccccc3cc2OC)cc1	tim23-1 inh 50 | tim23-1 conf inactive
CCOc1c2ccoc2nc2c(OC)c(OC)ccc12	tim23-1 inh 61 | tim23-1 conf 65
CC(=O)SC1CC(=O)C=C2CCC3C4CCC(=O)OC4(C)CCC3C21C (centres undefined)	none (no result: tim23-1 inh, PfHsp90 yeast 2, tim10-1 inh, TIM10 inh)
Oc1ccc(-c2csc(Nc3ccccn3)n2)c(O)c1	tim23-1 inh 72 | tim23-1 conf 54
Cc1cccc(/N=C/c2c(O)ccc3oc4c(c23)CCCC4)n1	tim23-1 inh 70 | tim23-1 conf 74
Cc1ccc(S(=O)(=O)Nc2ccccc2C(=O)N2CCCCC2C)c(C)c1NS(C)(=O)=O (centres undefined)	none
CCCCC(=O)NC(c1ccc(Cl)cc1)c1ccc2cccnc2c1O (centres undefined)	tim23-1 inh 56.0, PfHsp90 yeast 2 113.6 | tim23-1 conf 49.3
c1ccc([C@H]2CN3C(=N2)Sc2ccccc23)cc1	none
O=C(N/N=C/C(Br)=C/c1ccccc1)c1ccccc1F	tim23-1 inh 69 | tim23-1 conf 51
CC[n+]1c(/C=C/N(C)c2ccccc2)n(-c2ccccc2)c2ccc(-c3nc4ccccc4s3)cc21	tim23-1 inh 79.8 | tim23-1 conf 65.2
CC(C)(C)n1nc(Cc2cccc3ccccc23)c2c(N)ncnc21	tim23-1 inh 62 | tim23-1 conf 62
CCc1[nH]nc2c1C(c1ccsc1)C(C#N)=C(N)O2 (centres undefined)	none
CC(C)(C)c1ccc(-c2nc(C=O)c3ccccn23)cc1	tim23-1 inh 52 (no result: PfHsp90 yeast 2) | tim23-1 conf 50
Cc1ccc2nc(-c3cc(-c4ccccc4)no3)cn2c1	tim23-1 inh 55 | tim23-1 conf 47
COc1ccc(NC(=O)Nc2nc3c(s2)CCCC3)cc1	tim23-1 inh 63 | tim23-1 conf 50
Cc1ccc(C2=NNC(=O)C(c3ccc(Cl)cc3)C2)cc1 (centres undefined)	none (no result: PfHsp90 yeast 2)
Oc1c(Cl)cc(Cl)cc1C=Nc1ccc(Br)cc1	tim23-1 inh 74 | tim23-1 conf 72
CSC1=N/C(=C\c2ccc(C)cc2)C(=O)S1	tim23-1 inh 61.3 | tim23-1 conf 56.3
Cc1cc(Cl)ccc1OC(C)C(=O)Nc1ccc(S(=O)(=O)Nc2cnc3ccccc3n2)cc1 (centres undefined)	none (no result: PfHsp90 yeast 2)
CC(=O)Oc1ccc(/C=C2/CCc3ccccc3C2=O)cc1	tim23-1 inh 60 | tim23-1 conf 51
Cc1ccc(S(=O)(=O)NC23CC4CC(CC(C4)C2)C3)cc1	tim23-1 inh 51 | tim23-1 conf 52
Cc1cc(C)n2nc(C)c(-c3ccc(Cl)cc3)c2n1	tim23-1 inh 52 | tim23-1 conf inactive
O=C(c1ccc(Cn2cc([N+](=O)[O-])cn2)o1)N1CCCCCC1	none
CCOC(=O)c1cccc(NC(=O)CCc2ccccc2)c1	tim23-1 inh 61 (no result: PfHsp90 yeast 2) | tim23-1 conf inactive
COc1ccc(C2(CO)OC(CO)C(O)C2O)cc1 (centres undefined)	none (no result: tim23-1 inh, tim10-1 inh, TIM10 inh)
Cc1cccc(CNC(=O)c2ccccc2NC(=O)C2=CSCCO2)c1	none
Fc1ccc(-c2csc(Nc3ccccn3)n2)cc1	tim23-1 inh 54 | tim23-1 conf 41
CCCC(=O)NC(c1ccc(C)cc1)c1ccc2cccnc2c1O (centres undefined)	tim23-1 inh 60.7, PfHsp90 yeast 2 113.3 | tim23-1 conf 57.9
Cc1ccccc1CN1CCN(C(C)C(=O)NNC(=O)c2ccc(F)cc2)CC1 (centres undefined)	none
CCOC(=O)C1=C(C)N=c2s/c(=C\c3ccc(OCC(=O)O)cc3)c(=O)n2C1c1ccc(Cl)cc1 (centres undefined)	none
